The text below walks through data of PubChem BioAssay (NCATS).

Values joined by “and” are separate entries in the source; they are usually repeats but may differ in a detail not shown here. Identical values can stand only once. Inconclusive results are not listed. A call without a number means that no potency is given here. Active and inactive are the calls of the source. The call rests on the fitted dose curve; in most records, active means well fitted inhibition curve with a large enough effect; inconclusive means small, poorly fitted or top-dose-only effect; inactive means no such curve, though single readings can be large or run the other way.
Potency means the concentration at half of the fitted maximal effect.

The assay is described as follows: Primary qHTS for inhibitors of nuclear receptor binding SET domain protein 2 (NSD2) in an RCH-ACV wild type WT cells (2C) (AID 1645877). Further: nearly all actives have a fitted effect of over 70% in size. Particulars: RCH-ACV (leukaemia line) NSD2 WT (2C) viability, CellTiter-Glo, 72 h; series mostly up to 44.9 µM.
Consider `COc1ccccc1N1CCN(CC(O)COc2cc(OC)c(OC)c(OC)c2)CC1` (centres undefined), for which the Potency entry is “inactive”.
As for `Nc1ccc([N+](=O)[O-])c(C(F)(F)F)c1`, the Potency result was “inactive”.
For the compound `Cc1oc(=O)oc1COC(=O)[C@@H]1N2C(=O)[C@@H](NC(=O)[C@H](N)c3ccccc3)[C@H]2SC1(C)C`, the Potency entry was “inactive”.
As to `CC(=O)N(c1onc(C)c1C)S(=O)(=O)c1ccc(N)cc1`, the Potency result is “inactive”.
Same read-out and setting: then `C#CC(C)(CC)OC(=O)c1ccccc1C(=O)O` (centres undefined), with “inactive”.
On the same count and under the same terms, then `OC1(c2ccc(Cl)c(C(F)(F)F)c2)CCN(CCCC(c2ccc(F)cc2)c2ccc(F)cc2)CC1`, with 4.73 µM (active) and 4.59 µM (active).
Take `Cc1cc(O)c2c(O)c3c(O)cccc3cc2c1`: the Potency entry was “inactive”.
Still for that read-out and setting: then `CCO[C@H](Cc1ccc(OCCc2ccc(OS(C)(=O)=O)cc2)cc1)C(=O)O`, with “inactive”; and `CCCOc1ccc2c(c1)CC[C@@H]1[C@@H]2CC[C@]2(C)C(OC)CC[C@@H]12` (some centres undefined), with “inactive”; and `CC(C)(C)c1nnc(NS(=O)(=O)c2ccccc2)s1`, with “inactive”.
Take `Cn1cnc2c(NCc3ccccc3)nc(NCCO)nc21`: the Potency entry is “inactive”.
On the same count and under the same terms, with `O=C(COCCOCCOCC(=O)Nc1c(I)cc(I)c(C(=O)O)c1I)Nc1c(I)cc(I)c(C(=O)O)c1I` the entry was “inactive”.
In the case of `N[C@@H](Cn1ccc(=O)c(O)c1)C(=O)O`, the activity change, negative = cell killing was -0.615% [at 4.96 µM] (inactive).
With `O=C(c1cc(O)c(O)c(O)c1)c1ccc(O)c(O)c1O`, the Potency was 13.3 µM (active).
As to `Cc1[nH]cnc1-c1ccc(Cl)cc1`, the Potency entry is “inactive”.
Consider `Cc1ccc(O)cc1`, for which the Potency entry was “inactive”.
Still for that read-out and setting: with `O=C(NO)c1ccccc1` the figure was 25.9 µM (active); with `CCCCCCCCCCCCCC[N+](C)(C)C`, 0.266 µM (active).
The same measure, in the same setting: then `Cc1cc2nc3ccc(=[N+](C)C)cc-3sc2cc1N`, with 1.06 µM (active).
